Measured values published in PubChem BioAssay (NCATS).
Where “and” joins values, the source holds several entries; their conditions need not be identical. Identical values can stand only once. Records with an inconclusive call do not appear. More than one record can exist for a structure, and the calls need not agree. Calls of active or inactive are those of the source. Calls follow the shape of the dose curve; as a rule, active = well fitted inhibition curve with a large enough effect; inconclusive = small, poorly fitted or top-dose-only effect; inactive = flat fitted curve, though single readings scatter.

Key:
Experiment in all cases: Cytotoxic Profiling of Annotated Libraries Using Quantitative High-Throughput Screening (AID 1296008); also: nearly all actives have a fitted effect of over 60% in size
Conditions in all cases: Five cell lines viability, CellTiter-Glo ATP luminescence, 48-72 h; max response: hits give low values
CRL-7250 = system: CRL-7250
Procedure, shortened: (§1)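 Cells exposed to compounds for 48 or 72 hr at 37 degrees Celsius. Viability read as ATP-coupled luminescence with CellTiter-Glo after 10 min at room temperature.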

HEK293 = system: HEK293
Procedure, shortened: as §1

HaCat = system: HaCat
Procedure, shortened: as §1

KB-3-1 = system: KB-3-1
Procedure, shortened: as §1

NIH3T3 = system: NIH3T3
Procedure, shortened: as §1
% is scaled to controls: 0 for no effect and ±100 for the full control effect; potency is read from the fitted curve at half-maximal effect.

Cc1cn([C@@H]2O[C@H](CO)[C@@H](O)[C@H]2F)c(=O)[nH]c1=O
inactive: max response (CRL-7250) -5.97% | max response (HEK293) -1.3% | max response (HaCat) -13.3% | outcome (KB-3-1) | outcome (NIH3T3)

CCOC(=O)[C@@H](N)Cc1ccc(-c2cc(O[C@H](c3ccc(Cl)cc3-n3ccc(C)n3)C(F)(F)F)nc(N)n2)cc1
inactive: max response (CRL-7250) -8.01% | max response (HEK293) -5.12% | max response (HaCat) 1.01% | outcome (HaCat) | max response (KB-3-1) 6.69%

CC(C)(N)c1ccc(-c2nc3ccccc3nc2-c2ccccc2)cc1
active: Potency (CRL-7250) 0.0743 µM | Potency (HEK293) 0.059 µM | Potency (KB-3-1) 1870 nM | Potency (NIH3T3) 25.9 µM
inactive: max response (CRL-7250) -8.83% | max response (HaCat) -35.2% and -5.95%

Cn1cc(C=CC(=O)c2cccc(F)c2)cc1C=CC(=O)NO
inactive: max response (CRL-7250) -7.49% | outcome (HEK293) | outcome (HaCat) | outcome (KB-3-1) | outcome (NIH3T3)

CCCc1nc(C(C)(C)O)c(C(=O)O)n1Cc1ccc(-c2ccccc2-c2nn[nH]n2)cc1
inactive: outcome (CRL-7250) | outcome (HEK293) | outcome (HaCat) | max response (KB-3-1) 0.595% | outcome (NIH3T3)

c1cc(N[C@@H]2CCNC2)nc(-c2cnc3ccc(-c4cn[nH]c4)cn23)c1
active: Potency (CRL-7250) 11.8 µM

Cc1cnc(Nc2ccc(CN3CCOCC3)cc2)nc1Nc1cccc(S(=O)(=O)NC(C)(C)C)c1
active: Potency (CRL-7250) 3.32 µM and 4.61 µM | Potency (HEK293) 3.66 µM | Potency (HaCat) 2.64 µM and 2.31 µM | Potency (KB-3-1) 4.18 µM and 1.46 µM

CC(C=CC(=O)NO)=C[C@@H](C)C(=O)c1ccc(N(C)C)cc1
active: Potency (CRL-7250) 5.26 µM | Potency (HEK293) 1.05 µM | Potency (HaCat) 2.96 µM | Potency (KB-3-1) 1180 nM | Potency (NIH3T3) 1.48 µM

NC(=O)c1ncn([C@@H]2O[C@H](CO)[C@@H](O)[C@@H]2O)c1O
inactive: max response (CRL-7250) -0.101% | max response (HEK293) 1.7% | max response (HaCat) 4.1% | max response (KB-3-1) 6.36%

C=CCNC1=C2C[C@@H](C)C[C@H](OC)[C@@H](O)[C@@H](C)C=C(C)[C@H](OC(N)=O)[C@@H](OC)C=CC=C(C)C(=O)NC(=CC1=O)C2=O
active: Potency (CRL-7250) 0.296 µM | Potency (HEK293) 0.935 µM | Potency (HaCat) 0.59 µM | Potency (KB-3-1) 105 nM | Potency (NIH3T3) 0.526 µM

CN(C)c1ccc(C(=O)NCCCCCCC(=O)NO)cc1
active: Potency (CRL-7250) 2.64 µM | Potency (HEK293) 1.87 µM | Potency (HaCat) 4.69 µM | Potency (KB-3-1) 2350 nM | Potency (NIH3T3) 3.72 µM

COc1cc2c(cc1OC)[C@@H]1C(=O)c3ccc4c(c3O[C@@H]1CO2)C=CC(C)(C)O4
inactive: max response (HaCat) -2.92%
active: Potency (CRL-7250) 0.0148 µM | Potency (HEK293) 0.0526 µM

C[C@H](CCC(=O)O)[C@H]1CCC2C3C[C@H](O)[C@@H]4C[C@H](O)CC[C@]4(C)C3CC[C@@]21C (stereo partly specified)
inactive: max response (CRL-7250) 3.11% | max response (HEK293) 4.87% | max response (HaCat) -16.1% | max response (KB-3-1) 6.35% | outcome (NIH3T3)

CCc1nc(-c2cccc(C)c2)c(-c2ccnc(NC(=O)c3ccccc3)c2)s1
inactive: outcome (CRL-7250) | max response (HaCat) -12.8% and -8.84% | max response (KB-3-1) -16.2%
active: Potency (HEK293) 14.8 µM

N#Cc1c(NC(=O)c2cccc3ccccc23)sc2c1CCCC2
inactive: outcome (HaCat)
active: Potency (CRL-7250) 1.32 µM | Potency (HEK293) 0.372 µM | Potency (KB-3-1) 469 nM | Potency (NIH3T3) 0.332 µM

COC(=O)[C@@H]1CC2=CC(=O)CC[C@]2(C)[C@@]23O[C@@H]2C[C@@]2(C)[C@H](CC[C@@]24CCC(=O)O4)[C@@H]13
inactive: max response (CRL-7250) -3.2% | outcome (HEK293) | outcome (HaCat) | outcome (KB-3-1) | outcome (NIH3T3)

C[C@@H](NCc1cc2ccccc2[nH]1)c1cccc2ccccc12
inactive: max response (CRL-7250) 3.32% | max response (HEK293) -2.05% | outcome (HaCat) | max response (KB-3-1) 3.8% | max response (NIH3T3) 2.38%

COc1ccc(S(=O)(=O)Nc2cccnc2Nc2ccc(O)cc2)cc1
inactive: max response (HaCat) -5.46%
active: Potency (CRL-7250) 3.66 µM | Potency (HEK293) 0.935 µM | Potency (HaCat) 20.9 µM | Potency (KB-3-1) 332 nM and 820 nM

COc1cc(C)c(C=CC(C)=CC=CC(C)=CC(=O)O)c(C)c1C
inactive: max response (CRL-7250) -4.27% | max response (HEK293) -16.6% | outcome (HaCat) | outcome (KB-3-1) | max response (NIH3T3) -4.41%

Nc1ncn([C@@H]2O[C@H](CO)[C@@H](O)[C@@H]2O)c(=O)n1
active: Potency (CRL-7250) 5.26 µM | Potency (HEK293) 4.18 µM | Potency (KB-3-1) 8330 nM
inactive: max response (HaCat) -5.4%

COc1ccc(C=Cc2cc(OC)c(OC)c(OC)c2)cc1NC(=O)[C@H](N)CO
active: Potency (CRL-7250) 0.0332 µM | Potency (HEK293) 0.0037 µM | Potency (KB-3-1) 3 nM
inactive: max response (HaCat) 4.22%

C=C(C)[C@@H]1CC[C@]2(C(=O)O)CC[C@]3(C)[C@H](CC[C@@H]4[C@@]5(C)CC[C@H](O)C(C)(C)[C@@H]5CC[C@]43C)[C@@H]12
inactive: max response (CRL-7250) -12.6% | max response (HEK293) -13.5% | max response (HaCat) 1.59% | max response (KB-3-1) -12.2% | max response (NIH3T3) 0.0342%

COc1cc(C[C@@H](CO)[C@H](CO)Cc2ccc(O)c(OC)c2)ccc1O
inactive: max response (CRL-7250) -0.633% | max response (HEK293) -2.88% | outcome (HaCat) | max response (KB-3-1) 3.84% | outcome (NIH3T3)

COc1cccc2c1C(=O)c1c(O)c3c(c(O)c1C2=O)C[C@@](O)(C(=O)CO)C[C@H]3O[C@H]1C[C@H](N)[C@H](O)[C@H](C)O1
active: Potency (CRL-7250) 0.418 µM | Potency (HEK293) 0.059 µM | Potency (HaCat) 0.264 µM | Potency (KB-3-1) 526 nM

C[C@H](NCc1ccc2c(c1)nc(NC(=O)c1ccc(-c3cn[nH]c3)s1)n2CCc1ccccc1)C(C)(C)C
active: Potency (CRL-7250) 1.87 µM | Potency (HEK293) 0.935 µM | Potency (HaCat) 2.96 µM | Potency (KB-3-1) 1050 nM | Potency (NIH3T3) 2.64 µM

Cc1cc(C(=O)NOCCO)c(Nc2ccc(I)cc2F)n(C)c1=O
active: Potency (CRL-7250) 0.743 µM
inactive: max response (HEK293) -3.43% | max response (HaCat) -66.6% | max response (KB-3-1) -2.94%

Nc1ccc(C(=O)Nc2cccc(-c3nc(N4CCOCC4)c4oc5ncccc5c4n3)c2)cn1
inactive: outcome (CRL-7250) | max response (HaCat) -11.9% | outcome (KB-3-1)
active: Potency (HEK293) 3.26 µM | Potency (KB-3-1) 20600 nM | Potency (NIH3T3) 2.31 µM

CCCCOc1ccc(C(=O)Nc2ccc(F)cc2F)cc1
inactive: max response (CRL-7250) -1.1% | outcome (CRL-7250) | outcome (HaCat) | max response (KB-3-1) 0.701% | max response (NIH3T3) -3.26% | outcome (NIH3T3)

COC(=O)[C@@H]1[C@H]2C[C@@H]3c4[nH]c5ccccc5c4CCN3C[C@@H]2CC[C@@H]1O
inactive: outcome (CRL-7250) | outcome (HEK293) | outcome (HaCat) | max response (KB-3-1) 1.87% | max response (NIH3T3) -9.61%

C=Cc1c(C)c2cc3nc(cc4[nH]c(cc5nc(cc1[nH]2)C(C)=C5CCC(=O)O)c(CCC(=O)OC)c4C)[C@@]1(C)C3=CC=C(C(=O)OC)[C@H]1C(=O)OC
active: Potency (HEK293) 11.8 µM
inactive: max response (CRL-7250) 1.72% | outcome (HaCat) | outcome (KB-3-1) | max response (NIH3T3) 4.13%

CCOC(=O)C1=C(C)NC(=S)NC1c1cccc(O)c1 (stereo unspecified)
inactive: max response (CRL-7250) -18.5% | max response (HaCat) -10%
active: Potency (HEK293) 0.0132 µM | Potency (KB-3-1) 46.9 nM

Cc1ccc(O)c(C(CCN(C(C)C)C(C)C)c2ccccc2)c1 (stereo unspecified)
inactive: outcome (CRL-7250) | max response (HEK293) -19.9% | outcome (HaCat) | outcome (KB-3-1) | outcome (NIH3T3)

CC(C)(O)[C@H]1CC[C@@](C)([C@H]2[C@@H](O)C[C@@]3(C)[C@@H]4C[C@H](O[C@@H]5O[C@H](CO)[C@@H](O)[C@H](O)[C@@H]5O)[C@H]5C(C)(C)[C@@H](O[C@@H]6OC[C@@H](O)[C@H](O)[C@@H]6O)CC[C@@]56C[C@@]46CC[C@]23C)O1
inactive: outcome (CRL-7250) | max response (HEK293) 2.98% | max response (HaCat) -6.06% | max response (KB-3-1) 2.16% | outcome (NIH3T3)

CCOc1cc2ncc(C#N)c(Nc3ccc(OCc4ccccn4)c(Cl)c3)c2cc1NC(=O)C=CCN(C)C
inactive: max response (KB-3-1) -18.5%
active: Potency (CRL-7250) 1.05 µM | Potency (HEK293) 3.32 µM | Potency (HaCat) 0.0053 µM

O=C(Nc1ccc(Oc2ccnc3[nH]ccc23)c(F)c1)c1cccn(-c2ccc(F)cc2)c1=O
inactive: max response (CRL-7250) -4.56% | max response (HEK293) 2.79% | max response (HaCat) 2.4% | outcome (HaCat) | outcome (KB-3-1) | outcome (NIH3T3)

C=C1C(=O)O[C@H]2[C@@H]1CCC(C)=CCC[C@@]1(C)O[C@@H]21
active: Potency (CRL-7250) 11.8 µM | Potency (HEK293) 4.18 µM | Potency (HaCat) 20.9 µM

CC[C@H](CC[C@@H](C)[C@H]1CC[C@H]2[C@@H]3CC=C4C[C@@H](O)CC[C@]4(C)[C@@H]3CC[C@]12C)C(C)C
inactive: max response (CRL-7250) -0.624% | max response (HEK293) -8.75% | max response (HaCat) 4.34% | max response (KB-3-1) -7.92% | max response (NIH3T3) 4.37%

O=C(O)c1ccc(Nc2ncc3c(n2)-c2ccc(Cl)cc2C(c2c(F)cccc2F)=NC3)cc1
inactive: max response (CRL-7250) 0.615% | outcome (CRL-7250)
active: Potency (HaCat) 9.2 µM | Potency (KB-3-1) 18.7 µM and 5.8 µM

O=C(C=Cc1ccc(CN(CCO)CCc2c[nH]c3ccccc23)cc1)NO
active: Potency (CRL-7250) 0.833 µM | Potency (HEK293) 0.372 µM | Potency (HaCat) 0.526 µM | Potency (KB-3-1) 264 nM | Potency (NIH3T3) 1.05 µM

C[C@@H](Oc1ccc2[nH]nc(C=Cc3cnn(CCO)c3)c2c1)c1c(Cl)cncc1Cl
active: Potency (CRL-7250) 11.8 µM | Potency (HEK293) 13.2 µM | Potency (HaCat) 3.32 µM | Potency (KB-3-1) 418 nM | Potency (NIH3T3) 3.72 µM

C[C@H]1C[C@H]2[C@@H]3CCC4=CC(=O)C=C[C@]4(C)[C@@H]3C(=O)C[C@]2(C)[C@@]1(O)C(=O)CO
inactive: max response (CRL-7250) -3.73% | max response (HEK293) 3.81% | outcome (HaCat) | max response (KB-3-1) 4.3% | outcome (NIH3T3)

CC(=O)O[C@]1(C(C)=O)CC[C@H]2[C@@H]3C=C(C)C4=CC(=O)CC[C@]4(C)[C@@H]3CC[C@@]21C
inactive: outcome (CRL-7250) | max response (HEK293) -9.75% | outcome (HaCat) inactive; activator | outcome (KB-3-1) | max response (NIH3T3) 4.47%
